Test results as given in PubChem BioAssay AID761 (NMMLSC, 2007).
Out of some 190,000 compounds screened, about 400 (0.21%) were called active. Not shown: some 2% with an inconclusive outcome.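 How the source made its calls: active means percent activity GTP binding at least 20 points away from the 100% baseline, either down as inhibitor or up as activator; inconclusive means compound flagged as likely green fluorescent from well-wide comparison; inactive means the rest.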 The entries come from a sample that favours actives as a whole.

The compounds below were run against Cell division control protein 42 homolog (Homo sapiens) (UniProt P60953) (assay: modulators of GTP binding to wildtype Cdc42, primary screen, biochemical, multiplex bead flow cytometry, Bodipy-GTP (AID 761;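 further: median bead fluorescence of bound Bodipy-FL-GTP at 100 nM; 0% = excess unlabeled GTP control and 100% = no compound control; below 100% means less GTP binding so inhibitor and above means activator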)). Conditions: GST-Cdc42 beads, at 10 µM, actives lie on both sides.
Sequence of Cell division control protein 42 homolog (Homo sapiens) (P60953 whole entry, looked up): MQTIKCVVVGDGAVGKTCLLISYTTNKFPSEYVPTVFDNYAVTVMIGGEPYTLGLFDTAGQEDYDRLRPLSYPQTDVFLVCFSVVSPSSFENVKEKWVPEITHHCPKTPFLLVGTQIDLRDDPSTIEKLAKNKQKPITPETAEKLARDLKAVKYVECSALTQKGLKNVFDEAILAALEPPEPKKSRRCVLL

SMILES	percent activity (GTP binding)
Cc1nnc(N/N=C/C2CC=CCC2)[nH]c1=O (configuration not stated)	96% (inactive)
O=C(/C=C/c1ccccc1[N+](=O)[O-])OC1CCCCC1=O (configuration not stated)	97% (inactive)
COc1ccc(-c2nc3cnccn3c2NC(C)(C)CC(C)(C)C)cc1O	101% (inactive)
CC(=O)c1ccc(NC(=O)CSC(=S)N2CCCC2)cc1	97% (inactive)
CCOC(=O)C(CC)/C(C)=N\NC(=O)c1cccc(C)c1 (configuration not stated)	92% (inactive)
CCOC(=O)CSc1nc2c(sc(=S)n2CCc2ccccc2)c(=O)n1Cc1ccco1	99% (inactive)
O=C(O)/C=C/c1ccc(OCCCF)cc1	101% (inactive)
Cc1cc(N/N=C/c2ccccc2F)c2ccccc2n1	96% (inactive)
O=C(/C=C/c1ccc(Cl)c([N+](=O)[O-])c1)c1cccnc1	79% (active)
CCn1c(COc2c(C)cccc2C)nnc1SCc1nc2ccccc2c(=O)[nH]1	94% (inactive)
O=C(C1CCCO1)N1CCN(C(=S)NC2CC2)CC1 (configuration not stated)	98% (inactive)
O=C(NCC(O)c1ccc([N+](=O)[O-])cc1)C1CCCCC1 (configuration not stated)	97% (inactive)
O=C(N/N=C/c1ccco1)c1ccc(NC(=O)C2CC2)cc1	92% (inactive)
CCCNCc1cc(OCC)c(OCC(=O)Nc2ccccc2)cc1Br	96% (inactive)
C=CCN(CC=C)S(=O)(=O)c1ccc(C(=O)Nc2sc3c(c2C(N)=O)CCCCC3)cc1	104% (inactive)
Cc1ccccc1CC1(CO)CCCN(C(=O)c2cc(-c3ccccc3)no2)C1 (configuration not stated)	98% (inactive)
O=C(NCC1CCN(Cc2ccccc2Cl)CC1)Nc1cccc(Cl)c1	106% (inactive)
CC1(C)C(c2cccs2)=[N+]([O-])C2(CCCCC2=O)N1O (configuration not stated)	99% (inactive)
CN(CC(=O)Nc1ccccc1[N+](=O)[O-])Cc1ccc(Br)cc1	98% (inactive)
OCCC1CN(Cc2cccn2-c2nccs2)CCN1CCc1ccccc1 (configuration not stated)	95% (inactive)
O=C(NNC(=S)NCCCN1CCOCC1)c1ccncc1	98% (inactive)
O=C(/C=C/c1ccc(Cl)cc1)Nc1ccc(S(=O)(=O)Nc2ncccn2)cc1	98% (inactive)
CCOC(=O)c1nc(Nc2ccc(C(=O)OC)cc2)c2ccccc2n1	74% (active)
O=C(/C=C/c1ccccc1)Oc1coc(CSc2ncccn2)cc1=O	91% (inactive)
CN(c1ccccc1)c1ccc(/C=c2\s/c(=C(/C#N)C(=O)C(C)(C)C)n(Cc3ccco3)c2=O)cc1	143% [activator] (active)

SMILES	percent activity (GTP binding)
COc1ccc(C(=O)C2CCCN(C(=O)c3cc4nc(C)cc(C)n4n3)C2)cc1F (configuration not stated)	99% (inactive)
Cc1nc(S(=O)(=O)c2ccc(Br)cc2)nc2c1CCC2	94% (inactive)
CC(=O)NC1C(OCc2ccccc2)OC(COC(C)=O)C(OC(C)=O)C1OC(C)=O (configuration not stated)	104% (inactive)
Cc1cc(N2CCN(C)CC2)nc2ccc(NC(=S)N3CCOCC3)cc12	96% (inactive)
Fc1cccc(Cc2noc(CN3CCN(c4cnccn4)CC3)n2)c1	101% (inactive)
CCOC(=O)c1ccccc1NC(=S)N1CCC(C(N)=O)CC1	97% (inactive)
CCOC(=O)c1ccc(N/C(=N/S(=O)(=O)c2ccccc2)c2ccccc2)cc1	98% (inactive)
O=C(Nc1ccc([N+](=O)[O-])cc1)C1CC12CCC2 (configuration not stated)	96% (inactive)
CCOC(=O)c1ccc(Nc2cc(C)nc3nc(C)nn23)cc1	99% (inactive)
O=C(O)/C=C/c1cn(-c2ccccc2)nc1-c1cccs1	93% (inactive)
CSc1nc2nc(-c3cccc(C(F)(F)F)c3)ccn2n1	93% (inactive)
CCCN(CCC)c1ccc(C(O)c2nnc(-c3ccccc3)o2)cc1 (configuration not stated)	95% (inactive)
N/C(=N\OC(=O)c1ccc([N+](=O)[O-])cc1)c1ccccn1	96% (inactive)
O=C(c1cccc([N+](=O)[O-])c1)N1CCN(C(=O)c2ccco2)CC1	94% (inactive)
COCCN(CCOC)S(=O)(=O)c1ccc(C(=O)Nc2nc3c(s2)CCc2ccccc2-3)cc1	107% (inactive)
COc1ccc(C(C)=O)cc1CSc1nc2nc(C)cc(C)n2n1	96% (inactive)
O=C(Nc1ccc(Cl)cc1)C1c2cccc[n+]2CC(=O)N1Cc1ccc2c(c1)OCO2 (configuration not stated)	99% (inactive)
CN(c1ccccc1)S(=O)(=O)c1ccc(Cl)c(C(=O)OCC(=O)N2CCOCC2)c1	96% (inactive)
CC(=O)Nc1ccccc1NC(=O)c1cc(C)cc(C)c1	98% (inactive)
O=C(N/N=C/c1ccco1)c1ccc(C(=O)N/N=C/c2ccco2)o1	84% (inactive)
Cc1cc(C)n(-c2ccc(C(=O)O)cc2[N+](=O)[O-])n1	98% (inactive)
Cc1ccc2c(c1)C1CN(C)CCC1N2C(=S)Nc1ccc(Cl)cc1Cl (configuration not stated)	97% (inactive)
CCN1CC(CN(C)Cc2nc(-c3ccc(Cl)cc3)no2)CC1=O (configuration not stated)	101% (inactive)
COc1ccc(C)cc1NC(=O)CSc1nnc(CC(=O)Nc2ccccc2F)n1C	101% (inactive)
COc1cccc(OC)c1C(=O)OCC(=O)/C(C#N)=C(\C)N	95% (inactive)

SMILES	percent activity (GTP binding)
CC(=O)c1cc(C#N)c(N2CC(C)OC(C)C2)nc1C (configuration not stated)	98% (inactive)
Cc1ccccc1NC(=S)NNC(=O)c1cccc(Br)c1	91% (inactive)
Cc1cc(C)cc(NC(=O)CSc2ccccc2)c1	91% (inactive)
O=C(COC(=O)c1ccccc1)Nc1cccc(S(=O)(=O)N2CCOCC2)c1	96% (inactive)
COc1ncnc2sc3c(c12)CCCC3	103% (inactive)
O=C(c1ccccc1Cl)N(Cc1ccccc1F)N1C(=O)CCCC1=O	98% (inactive)
Cc1cc(NC(=O)CSc2nccn2-c2ccc([N+](=O)[O-])cc2)no1	96% (inactive)
COC(=O)c1cc(NC(=O)CN2CCN(C(C)=O)CC2)cc(C(=O)OC)c1	99% (inactive)
COc1ccccc1C(=O)CSc1cccc[n+]1[O-]	94% (inactive)
CCCC(C)C(=O)NCc1ccncc1 (configuration not stated)	98% (inactive)
CC(=O)N1CCc2cc(Br)cc(S(=O)(=O)CCC(=O)Nc3c(C)n(C)n(-c4ccccc4)c3=O)c21	100% (inactive)
C=CCc1ccc(OCC(O)CN2CCN(Cc3ccccc3)CC2)c(OC)c1 (configuration not stated)	94% (inactive)
Cc1nc2nc[nH]n2c(=O)c1C/C=C/c1ccccc1	89% (inactive)
Cc1ccc(C(=O)CS(C)(=O)=O)cc1	104% (inactive)
Cc1cccc(C(=O)NNC(=O)c2cccc([N+](=O)[O-])c2)c1	105% (inactive)
CCCCCCCNc1nc(Cl)nc(NCCO)n1	92% (inactive)
CCC(C)NCC(=O)Nc1ccc([N+](=O)[O-])cc1C(=O)Nc1ccccc1F (configuration not stated)	98% (inactive)
NS(=O)(=O)c1ccc(CCNC(=O)c2ccc(Cl)cc2[N+](=O)[O-])cc1	92% (inactive)
S=C(Nc1cccc(Br)c1)N1CCn2cccc2C1c1cccnc1 (configuration not stated)	96% (inactive)
CCC(c1nnnn1C1CCCC1)N(Cc1cccs1)Cc1cc2cccc(C)c2[nH]c1=O (configuration not stated)	103% (inactive)
COc1ccccc1N1CCN(C(=O)c2ccc(Cl)c(S(=O)(=O)N3CCCC3)c2)CC1	100% (inactive)
C/C(Cn1nnc2ccccc21)=N\OC(=O)c1cc(F)c(F)cc1Cl	89% (inactive)
COc1cc(/C=N/Nc2ccc(C)cc2)cc(Br)c1O	100% (inactive)
Cc1nc([N+](=O)[O-])cn1CC(=O)Nc1ccc2c(c1)OCO2	94% (inactive)
O=C(CSc1ncnc2c1nnn2Cc1ccc(F)cc1)NC1CCCC1	96% (inactive)

SMILES	percent activity (GTP binding)
CC(C)C(O)C1CCN(Cc2nc(Cc3ccccc3Cl)no2)CC1 (configuration not stated)	96% (inactive)
O=C(O)Cc1sc(-c2ccccc2)nc1-c1cccs1	92% (inactive)
COc1cccc(NC(=O)CC2C(=O)NCCN2C(=S)Nc2ccc(F)cc2)c1 (configuration not stated)	97% (inactive)
Cn1cnnc1Sc1ccc(S(C)(=O)=O)cc1[N+](=O)[O-]	99% (inactive)
COCCSc1nnc(NC(=O)c2cc(OC)c(OC)cc2[N+](=O)[O-])s1	102% (inactive)
COc1cc(OC)c(C(=O)OCC(=O)N2CC(=O)Nc3ccccc32)cc1OC	103% (inactive)
CN1CCN(c2nc(Nc3ccc(O)cc3)nc3ccccc23)CC1	95% (inactive)
CCOc1cc(N2CCOCC2)c(OCC)cc1NC(=O)c1ccc(C)s1	94% (inactive)
CCCn1nc(Oc2nc(NC(C)C)nc(N(C)C)n2)ccc1=O	97% (inactive)
COc1ccc(C(=O)Nc2ccc(NC(=O)C(C)C)nc2)cc1	93% (inactive)
CCNC(=O)COC(=O)CCNC(=O)c1cccc(C)c1	102% (inactive)
Cc1ccc([N+](=O)[O-])c(OCCCNCC(C)O)c1 (configuration not stated)	103% (inactive)
CC(=O)c1ccc(NC(=O)C(C)N(C)CC(=O)Nc2ccccc2Cl)cc1 (configuration not stated)	98% (inactive)
COc1ccc(NC(=O)CSc2nnc(-c3ccccc3F)n2C2CC2)cc1S(N)(=O)=O	97% (inactive)
O=C(O)/C=C/c1cn(Cc2ccccc2)nc1-c1cccs1	135% [activator] (active)
Nc1ccc(-c2sc(N)nc2-c2ccccc2)cc1	97% (inactive)
c1ccc(-n2nnnc2-c2cccnc2)cc1	95% (inactive)
O=C(CCN1CCN(C/C=C/c2ccccc2)CC1)Nc1cccc(F)c1	98% (inactive)
O=C(OCC1O[C@@H](OC(=O)c2cc(O)c(O)c(O)c2)[C@@H](OC(=O)c2cc(O)c(O)c(O)c2)[C@@H](OC(=O)c2cc(O)c(O)c(O)c2)[C@@H]1OC(=O)c1cc(O)c(O)c(O)c1)c1cc(O)c(O)c(O)c1 (some centres not stated)	79% (active)
Cc1ccc(CSc2nc3[nH]ncc3c(=O)[nH]2)cc1	76% (active)
Cc1cccc2cc(CN(Cc3cccs3)C(c3nnnn3C3CCCC3)C(C)C)c(=O)[nH]c12 (configuration not stated)	72% (active)
O=C(Nc1ccc2c(c1)CCC2)c1ccc(Br)s1	98% (inactive)
